PubChem BioAssay (EPA / NIEHS)
Active and inactive are the calls of the source. How the source made its calls: active means hit-call score of the fitted dose curve at least 0.9, where 1 is the maximum; inactive means score below 0.9.

Experiments:
Conditions in all cases: mRNA level, 48 h; actives raise or lower the signal
[1] = read-out: Bcl-2 (BAX) gene, BAX (gene 581); experiment: LTEA_HepaRG_BAX: Life Technologies and Expression Analysis (LTEA) Assay for Bcl-2 (BAX) gene using HepaRG (AID 2283470)
Procedure, shortened: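 Human HepaRG cells treated in duplicate for 48 h across eight concentrations (max 100 uM, 0.5% DMSO); BAX expression measured by qRT-PCR.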

[2] = read-out: adenosine kinase (ADK) gene, ADK (gene 132); experiment: LTEA_HepaRG_ADK: Life Technologies and Expression Analysis (LTEA) Assay for adenosine kinase (ADK) gene using HepaRG (AID 2283471)
Procedure, shortened: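 Following 48 h exposure of HepaRG cells in 0.5% DMSO (top concentration 100 uM, duplicate wells), ADK mRNA induction or suppression was measured by qRT-PCR, normalised to ACTB/GAPDH/POLR2A, and fitted bidirectionally relative to vehicle.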

[3] = read-out: Alpha-fetoprotein (AFP) gene, AFP (gene 174); experiment: LTEA_HepaRG_AFP: Life Technologies and Expression Analysis (LTEA) Assay for Alpha-fetoprotein (AFP) gene using HepaRG (AID 2283472)
Procedure, shortened: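 Measures AFP mRNA change in HepaRG after 48 h chemical exposure (8 half-log concentrations, highest 100 uM, 0.5% DMSO). Fold change relative to DMSO, fitted in both directions.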

BCL2L11 (gene 10018) = experiment: LTEA_HepaRG_BCL2L11: Life Technologies and Expression Analysis (LTEA) Assay for Bcl-2 (BCL2L11) gene using HepaRG (AID 2283473)
Procedure, shortened: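 Differentiated human HepaRG cells in serum-free induction medium were exposed in duplicate for 48 h to eight concentrations (top 100 uM, half-log steps, 0.5% DMSO). BCL2L11 mRNA was quantified by TaqMan qRT-PCR, normalized to ACTB/GAPDH/POLR2A, bidirectional fit versus DMSO.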

[4] = read-out: Apolipoprotein A-V (APOA5) gene, APOA5 (gene 116519); experiment: LTEA_HepaRG_APOA5: Life Technologies and Expression Analysis (LTEA) Assay for Apolipoprotein A-V (APOA5) gene using HepaRG (AID 2283474)
Procedure, shortened: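 Differentiated human HepaRG cells were exposed in duplicate for 48 h to eight half-log concentrations from 100 uM in 0.5% DMSO. APOA5 mRNA was quantified by TaqMan qRT-PCR, normalized to ACTB, GAPDH and POLR2A, and fitted bidirectionally against DMSO.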

[5] = read-out: Apoptosis regulator Bcl-2 (Homo sapiens) (UniProt P10415); experiment: LTEA_HepaRG_BCL2: Life Technologies and Expression Analysis (LTEA) Assay for Bcl-2 gene using HepaRG (AID 2283475)
Procedure, shortened: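 Each chemical was tested in duplicate on HepaRG cultures held in serum-free induction medium for 48 h, highest concentration 100 uM with half-log dilutions. Transcript levels came from multiplexed qRT-PCR, normalised to housekeeping genes; activity was scored in either direction relative to DMSO.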

[6] = read-out: Bcl-2 (BID) gene, BID (gene 637); experiment: LTEA_HepaRG_BID: Life Technologies and Expression Analysis (LTEA) Assay for Bcl-2 (BID) gene using HepaRG (AID 2283476)
Procedure, shortened: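 Assay used HepaRG hepatic cells treated 48 h in serum-free medium with half-log dilutions from 100 uM. Endpoint: BID mRNA, qRT-PCR, normalized to ACTB/GAPDH/POLR2A.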

Caspase-3 (Homo sapiens) = Caspase-3 (Homo sapiens) (UniProt P42574); experiment: LTEA_HepaRG_CASP3: Life Technologies and Expression Analysis (LTEA) Assay for cysteine-aspartic acid protease (CASP3) using HepaRG (AID 2283477)
Caspase-3 (Homo sapiens), sequence (P42574 whole entry, looked up): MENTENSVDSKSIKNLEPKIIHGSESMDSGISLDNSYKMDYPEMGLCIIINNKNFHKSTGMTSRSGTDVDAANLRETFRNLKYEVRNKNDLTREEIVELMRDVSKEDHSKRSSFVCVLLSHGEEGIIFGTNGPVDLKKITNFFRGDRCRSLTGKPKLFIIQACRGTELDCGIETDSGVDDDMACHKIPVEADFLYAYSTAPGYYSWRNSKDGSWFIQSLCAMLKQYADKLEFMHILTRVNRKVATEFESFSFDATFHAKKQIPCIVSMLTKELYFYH
Procedure, shortened: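 Differentiated human HepaRG cells in serum-free induction medium were exposed 48 h to 8-point half-log concentrations from 100 uM (0.5% DMSO vehicle). CASP3 mRNA was measured by qRT-PCR, normalised to ACTB, GAPDH and POLR2A, with bidirectional fitting against DMSO.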

[7] = read-out: Cytochrome P450 (CYP24A1), CYP24A1 (gene 1591); experiment: LTEA_HepaRG_CYP24A1: Life Technologies and Expression Analysis (LTEA) Assay for Cytochrome P450 (CYP24A1) using HepaRG (AID 2283478)
Procedure, shortened: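 Differentiated HepaRG cells, pre-cultured 48 h, were exposed in duplicate for 48 h in serum-free induction medium to 8 half-log concentrations (top 100 uM, 0.5% DMSO). CYP24A1 mRNA was quantified by TaqMan qRT-PCR, normalized to ACTB/GAPDH/POLR2A, fitted bidirectionally versus DMSO.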

[8] = read-out: cysteine-aspartic acid protease (CASP8), CASP8 (gene 841); experiment: LTEA_HepaRG_CASP8: Life Technologies and Expression Analysis (LTEA) Assay for cysteine-aspartic acid protease (CASP8) using HepaRG (AID 2283480)
Procedure, shortened: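 qRT-PCR readout of CASP8 mRNA, normalized to three housekeeping genes, after 48 h chemical exposure of HepaRG cells; 8-point half-log series, top 100 uM, 0.5% DMSO vehicle. Bidirectional curve fitting against DMSO baseline.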

[9] = read-out: Cytochrome P450 (CYP2B6), CYP2B6 (gene 1555); experiment: LTEA_HepaRG_CYP2B6: Life Technologies and Expression Analysis (LTEA) Assay for Cytochrome P450 (CYP2B6) using HepaRG (AID 2283481)
Procedure, shortened: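 Differentiated HepaRG cells, serum-free induction medium, exposed 48 h in duplicate to 8-point half-log concentrations from 100 uM in 0.5% DMSO. CYP2B6 mRNA by qRT-PCR, normalized to ACTB, GAPDH, POLR2A; bidirectional fit versus DMSO.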

[10] = read-out: Cytochrome P450 2C19 (Homo sapiens) (UniProt P33261); experiment: LTEA_HepaRG_CYP2C19: Life Technologies and Expression Analysis (LTEA) Assay for CYP2C19 using HepaRG (AID 2283482)
Procedure, shortened: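 Differentiated human HepaRG cells were exposed for 48 h in serum-free induction medium to 8 concentrations (top 100 uM, half-log steps, 0.5% DMSO). CYP2C19 mRNA was measured by qRT-PCR, normalized to ACTB/GAPDH/POLR2A, and fitted bidirectionally against DMSO.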

CYP2C8 (gene 1558) = experiment: LTEA_HepaRG_CYP2C8: Life Technologies and Expression Analysis (LTEA) Assay for CYP2C8 using HepaRG (AID 2283483)
Procedure, shortened: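 HepaRG (human liver line), 48 h chemical exposure, 8-pt half-log series from 100 uM, 0.5% DMSO vehicle. Readout: CYP2C8 transcript by qRT-PCR, housekeeping-normalized. Bidirectional fit vs DMSO baseline.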

CYP2C9 (gene 1559) = experiment: LTEA_HepaRG_CYP2C9: Life Technologies and Expression Analysis (LTEA) Assay for CYP2C9 using HepaRG (AID 2283484)
Procedure, shortened: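 HepaRG, 48 h dosing, 8-pt half-log series, top 100 uM, 0.5% DMSO vehicle. Read-out: CYP2C9 transcript by TaqMan qRT-PCR, housekeeping-normalized (ACTB/GAPDH/POLR2A). Gain or loss fitted vs DMSO baseline.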

CYP2E1 (gene 1571) = experiment: LTEA_HepaRG_CYP2E1: Life Technologies and Expression Analysis (LTEA) Assay for CYP2E1 using HepaRG (AID 2283485)
Procedure, shortened: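 Assay uses 48 h exposure of HepaRG hepatic cells, eight concentrations to 100 uM. Expression of CYP2E1 is quantified by TaqMan qRT-PCR with ACTB, GAPDH and POLR2A normalization; curves fitted in both directions relative to vehicle.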

CYP4A11 (gene 1579) = experiment: LTEA_HepaRG_CYP4A11: Life Technologies and Expression Analysis (LTEA) Assay for CYP4A11 using HepaRG (AID 2283486)
Procedure, shortened: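 Differentiated HepaRG cells, serum-free induction medium, exposed 48 h in duplicate to 8-point half-log series from 100 uM in 0.5% DMSO. CYP4A11 mRNA measured by qRT-PCR, normalized to ACTB, GAPDH, POLR2A; bidirectional fit versus DMSO.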

[11] = read-out: Cytochrome P450 3A4 (Homo sapiens) (UniProt P08684); experiment: LTEA_HepaRG_CYP3A4: Life Technologies and Expression Analysis (LTEA) Assay for CYP3A4 using HepaRG (AID 2283487)
Procedure, shortened: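 In a human hepatic line (HepaRG), duplicate wells were treated 48 h with up to 100 uM chemical in half-log dilutions. Endpoint: CYP3A4 mRNA induction or loss relative to 0.5% DMSO vehicle, by qRT-PCR.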

[12] = read-out: DNA damage-inducible transcript 3 (DDIT3), DDIT3 (gene 1649); experiment: LTEA_HepaRG_DDIT3: Life Technologies and Expression Analysis (LTEA) Assay for DNA damage-inducible transcript 3 (DDIT3) using HepaRG (AID 2283488)
Procedure, shortened: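 Eight-point concentration-response (100 uM highest, half-log dilutions) in HepaRG, 48 h, duplicate wells. Endpoint: qRT-PCR mRNA, normalized (ACTB, GAPDH, POLR2A), bidirectional fitting with DMSO as baseline.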

[13] = read-out: Pro-epidermal growth factor (Homo sapiens) (UniProt P01133); experiment: LTEA_HepaRG_EGF: Life Technologies and Expression Analysis (LTEA) Assay for Epidermal growth factor (EGF) using HepaRG (AID 2283489)
Procedure, shortened: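 Differentiated human HepaRG cells, plated 48 h then switched to serum-free induction medium, were exposed for 48 h to test chemicals (8-point half-log series, top 100 uM, 0.5% DMSO). EGF mRNA was quantified by qRT-PCR, normalized to ACTB, GAPDH, POLR2A.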

[14] = read-out: Ezrin (EZR), EZR (gene 7430); experiment: LTEA_HepaRG_EZR: Life Technologies and Expression Analysis (LTEA) Assay for Ezrin (EZR) using HepaRG (AID 2283491)
Procedure, shortened: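 Gain or loss of EZR mRNA is scored relative to 0.5% DMSO in human HepaRG cultures treated 48 h with test chemicals in duplicate, eight half-log concentrations from 100 uM.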

Measured: outcome

Apoptosis regulator Bcl-2 (Homo sapiens), sequence (P10415 whole entry, looked up): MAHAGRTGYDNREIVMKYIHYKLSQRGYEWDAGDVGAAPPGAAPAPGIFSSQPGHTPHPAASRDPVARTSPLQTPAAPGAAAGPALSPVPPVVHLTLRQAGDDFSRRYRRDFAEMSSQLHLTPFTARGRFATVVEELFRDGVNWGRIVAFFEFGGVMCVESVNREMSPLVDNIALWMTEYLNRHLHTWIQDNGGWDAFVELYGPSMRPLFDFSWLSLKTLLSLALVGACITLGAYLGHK
Cytochrome P450 3A4 (Homo sapiens), sequence (P08684 whole entry, looked up): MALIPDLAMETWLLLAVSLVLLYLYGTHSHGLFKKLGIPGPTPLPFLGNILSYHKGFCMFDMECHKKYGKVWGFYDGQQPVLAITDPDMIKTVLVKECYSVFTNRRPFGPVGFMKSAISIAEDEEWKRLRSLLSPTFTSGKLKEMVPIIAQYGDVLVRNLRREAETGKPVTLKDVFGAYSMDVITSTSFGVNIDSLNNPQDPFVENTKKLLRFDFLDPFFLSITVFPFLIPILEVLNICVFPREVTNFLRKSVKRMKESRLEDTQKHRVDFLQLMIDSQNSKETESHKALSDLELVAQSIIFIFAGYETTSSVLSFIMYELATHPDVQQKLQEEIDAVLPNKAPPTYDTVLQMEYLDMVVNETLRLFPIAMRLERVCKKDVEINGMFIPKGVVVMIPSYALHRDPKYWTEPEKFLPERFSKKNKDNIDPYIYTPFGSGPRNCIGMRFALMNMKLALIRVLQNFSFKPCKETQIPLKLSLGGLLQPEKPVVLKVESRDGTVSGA
Cytochrome P450 2C19 (Homo sapiens), sequence (P33261 whole entry, looked up): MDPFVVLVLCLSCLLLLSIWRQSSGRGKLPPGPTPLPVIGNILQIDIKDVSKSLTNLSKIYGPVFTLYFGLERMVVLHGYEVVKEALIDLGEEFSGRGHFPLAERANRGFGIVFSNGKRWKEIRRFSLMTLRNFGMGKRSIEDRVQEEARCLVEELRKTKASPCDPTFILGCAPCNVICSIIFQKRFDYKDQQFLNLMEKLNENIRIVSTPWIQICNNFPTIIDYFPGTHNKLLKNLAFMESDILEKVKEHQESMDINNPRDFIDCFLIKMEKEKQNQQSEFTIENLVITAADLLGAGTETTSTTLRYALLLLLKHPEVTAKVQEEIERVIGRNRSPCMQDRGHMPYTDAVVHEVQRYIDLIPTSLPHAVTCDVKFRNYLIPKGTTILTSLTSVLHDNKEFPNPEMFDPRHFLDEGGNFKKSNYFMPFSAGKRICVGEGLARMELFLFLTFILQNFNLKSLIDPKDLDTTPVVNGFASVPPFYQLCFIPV

O=C(O)c1ccc([N+](=O)[O-])cc1
inactive: all assays above
